This is a sample that favours compounds with a hit; in the whole collection about 1.8% have one here.
BRCA1 expr act – qHTS Assay to Identify Small Molecule Activators of BRCA1 Expression. Potency, µM (doses to about 46.1 µM), inactives show top-dose activation, most hits filed as activators. AID 624202, 2012. 1.1% of 380,000 active. MCF7-BRCA1-FFLuc reporter, luminescence, 48 h; response scale: scaled: vehicle 0%, 10 µM genistein 100%; further: potency means the concentration at half of the fitted maximal effect; nearly all actives have a fitted effect of over 80% in size
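Reporter cells (MCF7, BRCA1 promoter-firefly luciferase) received library compounds across a concentration series for 48 h. End-point luminescence was measured and concentration-effect curves derived after normalization.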
pAkt inh – HTS Assay for Inhibitors of Akt Phophorylation: Primary Screen. AID 651550, 2012. 0.32% of 360,000 active. Neuro2A IGF-stimulated pAkt S473 HTRF, 20 min; hits give low values. activity change, % for hits at 50 µM; in the data active means activity change below about -80%; inconclusive means mostly about -51% to -80%; further: on the % scale 0 is the no-effect control and ±100 the full control effect
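Single-point screen (50 µM final compound) in Neuro2A cells stimulated 20 min with 6 nM IGF at 37 deg C. After lysis, Ser473-phosphorylated Akt read by HTRF (ex 330 nm, em 615/665 nm) as the 665/615 ratio.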
Mm-Cpn inhibitor – Inhibitors of TCP-1 ring complex (TRiC) of Methanococcus maripaludis (MmCpn): qHTS; 0.031% of 330,000 active; Chaperonin Mm-Cpn (Methanococcus maripaludis); AID 504842, 2011; purified Mm-Cpn ATPase, ADP Transcreener TR-FRET; Potency, µM (top dose mostly 76.9 µM), for the others: top-dose activity, negative = inhibition, most hits filed as inhibitors; further: potency means the concentration at half of the fitted maximal effect; on the % scale 0 is the no-effect control and ±100 the full control effect; nearly all actives have a fitted effect of over 80% in size
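Measured: ADP formation by purified Mm-CPN. Conditions: 25 nM protein, 10 uM ATP, Tris pH 7.4 with Mg2+, K+ and DTT, 37°C for 30 min. Detection: Transcreener HTRF after 30 min at room temperature.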
CCT chaperon mod – High-Throughput Screening for Modulators of Cytosolic Chaperonin Activity. purified chaperonin ATPase assay, HTRF ADP detection, 30 min. activity change, % (test concentration not listed), hits read low. 0.3% of 360,000 active. AID 651819, 2012; in the data active means activity change below about -30%; further: on the % scale 0 is the no-effect control and ±100 the full control effect
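ATPase activity: ADP formed was measured by HTRF Transcreener (665/615 nm ratio) after 30 min at 37 deg C with 10 uM ATP. Compounds screened at one 76 uM concentration against 40 or 20 nM TRiC in Tris pH 7.4/KCl/MgCl2/DTT buffer.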
A-T KAP1 phos – qHTS Assay for Identifying a Potential Treatment of Ataxia-Telangiectasia; F2112 A-T fibroblasts, KAP-1 phosphorylation AlphaLISA; neocarzinostatin DNA damage 30 min before lysis; Potency, µM (titrated, usually from 57.5 µM), for the others: at the highest dose activation, actives largely listed as activators; 0.19% of 320,000 active; AID 485349, 2010; further: potency means the concentration at half of the fitted maximal effect; % of control where 0% means no effect; nearly all actives have a fitted effect of over 45% in size
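hTERT-immortalized A-T patient fibroblasts (F2112), 500 cells/well in OPTI-MEM, 1% FBS, got compounds for 60 min, then NCS for 30 min at 37C. Lysates were then assayed for phospho-KAP-1 by AlphaLISA (anti-pKAP1 donor, anti-KAP1 acceptor beads), 6 hr at 25C.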
The depositor's hits bear a star. Unless noted, the call rests on the fitted dose curve; in most records, active means well fitted curve in the direction sought with a large enough effect; inconclusive means small, poorly fitted or top-dose-only effect, or another doubt; inactive means no such curve, though single readings can be large; an effect the other way counts as inactive or inconclusive.

`CCN=C1Sc2nc3ccc(OCC)cc3cc2CN1CCOC` gave BRCA1 expr act -8%, pAkt inh inactive, Mm-Cpn inhibitor inconclusive, CCT chaperon mod 1 and A-T KAP1 phos 4%.
`COc1ccc(CN2C(=O)N(c3ccccc3)C(=O)C2c2ccccc2)cc1COc1ccc(NC(C)=O)cc1` (stereo not given) gave BRCA1 expr act -27%.
Screening CC1=C(C(=O)OC2CCCC2)C(c2c(F)cccc2Cl)CC(=O)N1 (stereo not given) returned BRCA1 expr act 0%.
Screening COc1cccc2oc3cc(C#Cc4ccccn4)ccc3c(=O)c12 returned BRCA1 expr act 8.9µM*, pAkt inh inactive, Mm-Cpn inhibitor 0%, CCT chaperon mod -1 and A-T KAP1 phos -9%.
O=C(Cc1ccc(OCCCCc2ccccc2)cc1)NO was read as BRCA1 expr act 33%.
Cc1ccc(OCCCc2c(C)n[nH]c2C)cc1 was read as BRCA1 expr act 5%, pAkt inh inactive, Mm-Cpn inhibitor -3%, CCT chaperon mod -60* and A-T KAP1 phos 2%.
`Cc1nc2ccc(NC(=O)CS(=O)(=O)c3ccc(F)cc3)cc2s1` gave BRCA1 expr act 11µM*, pAkt inh inactive, Mm-Cpn inhibitor 1%, CCT chaperon mod -3 and A-T KAP1 phos -2%.
`O=C1CCCC/C1=C/Nc1ccc(S(=O)(=O)Nc2ncccn2)cc1` gave BRCA1 expr act -16%, pAkt inh -120%*, Mm-Cpn inhibitor -4%, CCT chaperon mod 0 and A-T KAP1 phos -3%.
Nc1nonc1C(=O)N/N=C/c1cc2c(cc1Br)OCO2 was read as BRCA1 expr act 11%, pAkt inh inactive, Mm-Cpn inhibitor 0%, CCT chaperon mod -31* and A-T KAP1 phos 0%.
`COc1cccc2oc3cc(C#CC4(O)CCCCC4)ccc3c(=O)c12` gave BRCA1 expr act inconclusive, pAkt inh inactive, Mm-Cpn inhibitor 1%, CCT chaperon mod 1 and A-T KAP1 phos -3%.
`Cc1ccc(OCc2ccc(C(=O)Nc3ccc(S(N)(=O)=O)cc3)o2)cc1` gave BRCA1 expr act 10µM*, pAkt inh inactive, Mm-Cpn inhibitor 1%, CCT chaperon mod -2 and A-T KAP1 phos -1%.
O=C(Nc1cc(F)cc(F)c1)c1sc(Cl)nc1-c1ccccc1 was read as BRCA1 expr act 0%, pAkt inh inactive, Mm-Cpn inhibitor 50µM*, CCT chaperon mod -2 and A-T KAP1 phos 0%.
`COc1ccc(Nc2nnc(SCC(=O)N(CC(C)C)C3CCS(=O)(=O)C3)s2)cc1` (stereo not given) gave BRCA1 expr act 7.1µM*, pAkt inh inactive and CCT chaperon mod -1.
Cc1ccc(NC(=O)CCC(=O)c2cccs2)cc1F was read as BRCA1 expr act 13µM*, pAkt inh inactive, Mm-Cpn inhibitor 2%, CCT chaperon mod -3 and A-T KAP1 phos -10%.
Screening CCOC(=O)C1CCN(C(=O)CCS(=O)(=O)c2ccc3c(c2)CC(C)N3C(=O)CC)CC1 (stereo not given) returned BRCA1 expr act -25%, pAkt inh inactive, Mm-Cpn inhibitor 1%, CCT chaperon mod 0 and A-T KAP1 phos 2%.
`Cc1oc2ccc(OCc3ccc(Cl)cc3)cc2c1C(=O)O` gave BRCA1 expr act 45%, pAkt inh inactive, Mm-Cpn inhibitor 3%, CCT chaperon mod -1 and A-T KAP1 phos 0%.
For CC(=O)Nc1ccc(C(=O)/C=C/c2ccco2)cc1 the results were BRCA1 expr act 76%, pAkt inh inactive, Mm-Cpn inhibitor -2%, CCT chaperon mod 0 and A-T KAP1 phos -1%.
Screening Cc1c(C=O)ccc(N(C)C)c1C returned BRCA1 expr act 10%.
For CCOc1ccc(NC(=O)CCC(=O)NNC(=O)COc2ccc(C)cc2Br)cc1 the results were BRCA1 expr act 77%, pAkt inh inactive, Mm-Cpn inhibitor 1%, CCT chaperon mod -36* and A-T KAP1 phos 19%.
CCc1ccccc1N(CC(=O)N1CCc2ccccc2C1)S(C)(=O)=O was read as BRCA1 expr act -2%, pAkt inh inactive, Mm-Cpn inhibitor 1%, CCT chaperon mod -31* and A-T KAP1 phos -12%.
`O=C(NCc1ccco1)c1ccc(N2CCCC2=O)cc1` gave BRCA1 expr act 48%, pAkt inh inactive, Mm-Cpn inhibitor 1%, CCT chaperon mod -2 and A-T KAP1 phos 0%.
For Cc1cc(C(=O)COC(=O)c2ccc3c(c2)OCO3)c(C)n1Cc1cccs1 the results were BRCA1 expr act 5µM*, pAkt inh inactive, Mm-Cpn inhibitor -4%, CCT chaperon mod 2 and A-T KAP1 phos 19%.
CCOc1ccc(N2C(=O)c3ccccc3NC2(C)CC)cc1 (stereo not given) was read as BRCA1 expr act 3.5µM*, pAkt inh inactive, Mm-Cpn inhibitor -29%, CCT chaperon mod 1 and A-T KAP1 phos -3%.
For Cc1cc(Oc2ccc(C(C)(C)C)cc2)nc(N2CCOCC2)n1 the results were BRCA1 expr act 4%, pAkt inh inactive, Mm-Cpn inhibitor -3% and CCT chaperon mod -1.
`c1ccc(CCNc2nc3ccccc3s2)cc1` gave BRCA1 expr act 11µM*, pAkt inh inactive, Mm-Cpn inhibitor 3% and CCT chaperon mod -1.
For On1c(-c2ccccc2Cl)nc2ccccc21 the results were BRCA1 expr act 12%, pAkt inh inactive, Mm-Cpn inhibitor -1%, CCT chaperon mod -2 and A-T KAP1 phos 1%.
For COc1ccc(CCNS(=O)(=O)CCNC(=O)c2ccccc2)cc1 the results were BRCA1 expr act -24%, pAkt inh inactive, Mm-Cpn inhibitor -16%, CCT chaperon mod 1 and A-T KAP1 phos -19%.
For O=C(N/N=C/c1ccc2c(c1)OCO2)c1ccccn1 the results were BRCA1 expr act -50%, pAkt inh inactive, Mm-Cpn inhibitor -2%, CCT chaperon mod 0 and A-T KAP1 phos 0%.
S=c1nc(NCc2cccc(Cl)c2)c2ccccc2[nH]1 was read as BRCA1 expr act 10%, pAkt inh inactive, Mm-Cpn inhibitor -3%, CCT chaperon mod 0 and A-T KAP1 phos -4%.
`COc1cc2c(NC3CCN(C)CC3)nc(N3CCCN(C)CC3)nc2cc1OCCCCCCN(C)C` gave BRCA1 expr act -37%.
`Cc1ccc(NC(=O)C2Cc3ccccc3C(=O)O2)cc1` (stereo not given) gave BRCA1 expr act 4µM*, pAkt inh inactive, Mm-Cpn inhibitor -3%, CCT chaperon mod 3 and A-T KAP1 phos 0%.
COc1ccc2ccc(OC)c(/C=N/NC(=O)c3cc4ccccc4o3)c2c1 was read as BRCA1 expr act -21%, pAkt inh inactive and CCT chaperon mod -1.
For CC(OC(=O)c1ccc([N+](=O)[O-])o1)C(=O)Nc1nc(-c2ccc(F)c(F)c2)cs1 (stereo not given) the results were BRCA1 expr act 13µM*, pAkt inh inactive, Mm-Cpn inhibitor 1%, CCT chaperon mod 2 and A-T KAP1 phos -15%.

Screening data from PubChem.
